Active and inactive are the calls of the source. Rule for the calls: active = hit-call score of the fitted dose curve at least 0.9, where 1 is the maximum; inactive = score below 0.9.
Columns and labels:
[1] = APR_HepG2_CellCycleArrest_24hr: Apredica 24-hour HepG2 Assay for Cell Cycle Arrest (AID 2282905); settings: imaging, actives raise or lower the signal;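 note: cell cycle arrest scored as ratio of 2N to 4N nuclear DNA content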
How it was run: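 Compounds at 0.39–200 uM (0.5% DMSO) for 24 h, then fixed and Hoechst 33342 stained. Cell-cycle analysis of nuclear DNA content by high-content imaging, fitted bidirectionally versus DMSO.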

[2] = APR_HepG2_NuclearSize_24hr: Apredica 24-hour HepG2 Assay for Nuclear Size (AID 2282907); settings: high-content imaging, actives raise or lower the signal
How it was run: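 HepG2 cells exposed 24 h to compounds at 0.39–200 uM (0.5% DMSO), fixed, Hoechst 33342 stained and imaged at 20x; nuclear diameter measured by automated image analysis, fitted bidirectionally against DMSO controls.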

[3] = APR_HepG2_CellLoss_24hr: Apredica 24-hour HepG2 Assay for Cell Loss (AID 2282908); settings: high-content imaging;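 for AC50: fit in both directions so a hit may be cell loss or gain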
How it was run: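 HepG2 cells exposed 24 hr to 0.39–200 uM compound in duplicate at 0.5% v/v final DMSO. Cells fixed in 3.7% formaldehyde and Hoechst 33342-stained. Cell number came from nuclear imaging at 20x. Bidirectional fit versus DMSO.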

[4] = APR_HepG2_MicrotubuleCSK_24hr: Apredica 24-hour HepG2 Assay for Microtubule CSK Stabilty (AID 2282909); settings: HepG2 microtubule cytoskeleton imaging, actives raise or lower the signal
How it was run: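 HepG2 cells were treated 24 hr with compound at 0.39–200 uM in duplicate (0.5% DMSO final), then fixed and permeabilized. Alpha-tubulin immunofluorescence was imaged by high-content microscopy, with bidirectional fitting against DMSO and taxol as positive control.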

[5] = APR_HepG2_MitoticArrest_24hr: Apredica 24-hour HepG2 Assay for Mitotic Arrest (AID 2282910); settings: high-content imaging, actives raise or lower the signal
How it was run: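 Compounds are dosed onto HepG2 cells across ten concentrations up to 200 uM for 24 hr. Cells are then fixed in 3.7% formaldehyde, permeabilised, and labelled for phospho-histone H3 and nuclei; images are scored by cell cycle analysis and fitted bidirectionally relative to DMSO.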

[6] = APR_HepG2_MitoMembPot_24hr: Apredica 24-hour HepG2 Assay for Mitochondrial Membrane Potential (AID 2282911); settings: imaging, actives raise or lower the signal
How it was run: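 Mitochondrial dye uptake (MitoTracker Red CMXRos, 250 nM, 30 min pre-fixation) in HepG2 after 24 hr compound exposure, 0.39–200 uM; ArrayScan images at 20x, activity fitted in both directions relative to DMSO.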

[7] = APR_HepG2_MitoMass_24hr: Apredica 24-hour HepG2 Assay for Mitochondrial Mass (AID 2282912); settings: high-content imaging, actives raise or lower the signal
How it was run: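 HepG2 cells exposed 24 hr to 0.39–200 uM compound, 0.5% v/v DMSO, in duplicate. Stained before fixation with 250 nM MitoTracker Red CMXRos for 30 min, then imaged at 20x with Hoechst nuclei. Fitted in both directions against DMSO.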

[8] = APR_HepG2_CellCycleArrest_72hr: Apredica 72-hour HepG2 Assay for Cell Cycle Arrest (AID 2282914); settings: high-content imaging, actives raise or lower the signal
How it was run: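 Using multiplexed high-content imaging, HepG2 nuclei stained with Hoechst 33342 (2 ug/mL) were analysed for DNA content after fixation and permeabilization. Treatment lasted 72 hr across 0.39–200 uM in duplicate with final DMSO 0.5% v/v; DMSO served as negative control.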

[9] = APR_HepG2_CellLoss_72hr: Apredica 72-hour HepG2 Assay for Cell Loss (AID 2282915); settings: high-content imaging
How it was run: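 Cell number comes from Hoechst 33342-labelled nuclei, imaged at 20x after 3.7% formaldehyde fixation. Dosing was 0.39–200 uM, ten concentrations in duplicate, 0.5% DMSO final, for 72 h. Bidirectional fit relative to DMSO baseline.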

[10] = APR_HepG2_MitoMembPot_72hr: Apredica 72-hour HepG2 Assay for Mitochondrial Membrane Potential (AID 2282917); settings: imaging, actives raise or lower the signal
How it was run: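 Membrane potential read by MitoTracker Red CMXRos (250 nM, 30 min, pre-fixation) fluorescence imaging of HepG2 after 72 hr exposure. Ten concentrations, 0.39–200 uM, duplicate wells, 0.5% DMSO; fitted in both directions against DMSO baseline.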

[11] = APR_HepG2_MitoticArrest_72hr: Apredica 72-hour HepG2 Assay for Mitotic Arrest (AID 2282918); settings: high-content imaging, actives raise or lower the signal
How it was run: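 Using high-content imaging of fixed HepG2 cells, phospho-histone H3 signal was measured following a 72 hr incubation with ten-point compound dilutions up to 200 uM. DMSO served as the negative control and baseline for bidirectional curve fitting.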

[12] = APR_HepG2_MicrotubuleCSK_72hr: Apredica 72-hour HepG2 Assay for Microtubule CSK Stabilty (AID 2282919); settings: HepG2 microtubule cytoskeleton, high-content imaging, actives raise or lower the signal
How it was run: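 Read-out is tubulin fluorescence intensity from high-content imaging of HepG2 cells, with nuclei identified by Hoechst 33342. Treatment lasts 72 h at 0.39–200 uM, and curves are fitted bidirectionally against the DMSO negative control.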

[13] = APR_HepG2_P-H2AX_24hr: Apredica 24-hour HepG2 Assay for H2AX Phosphorylation (AID 2282920); settings: high-content imaging, actives raise or lower the signal
How it was run: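 Human HepG2 liver cells, treated 24 hr with test chemicals (0.39–200 uM, final DMSO 0.5% v/v), are fixed and co-stained for phospho-H2A.x and c-Jun with Hoechst. Imaged intensity is fitted in both directions against DMSO controls.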

[14] = APR_HepG2_StressKinase_72hr: Apredica 72-hour HepG2 Assay for Stress Kinase (AID 2282921); settings: HepG2 stress kinase (phospho-c-Jun) imaging, actives raise or lower the signal
How it was run: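 HepG2 cells treated 72 hr with 0.39–200 uM compound, 0.5% v/v DMSO, duplicate wells. After formaldehyde fixation and Triton permeabilization, stained with anti-phospho-c-Jun (1:500) and Cy3 secondary, imaged at 20x. Fitted in both directions against DMSO.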

[15] = APR_HepG2_StressKinase_24hr: Apredica 24-hour HepG2 Assay for Stress Kinase (AID 2282922); settings: HepG2 stress kinase (phospho-c-Jun) imaging, actives raise or lower the signal
How it was run: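 HepG2, 24 hr dosing, 0.39–200 uM in duplicate, 0.5% DMSO; formaldehyde fix (3.7%), 0.5% Triton X-100; anti-phospho-c-Jun + Cy3 secondary, Hoechst counterstain; ArrayScan imaging; bidirectional curve fit vs DMSO baseline.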

[16] = APR_HepG2_MitoMass_72hr: Apredica 72-hour HepG2 Assay for Mitochondrial Mass (AID 2282924); settings: high-content imaging, actives raise or lower the signal;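 note: MitoTracker Red CMXRos stain intensity per cell imaged as mitochondrial mass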
How it was run: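 HepG2, 72 hr cmpd, 10 conc 0.39–200 uM in dup, DMSO 0.5% v/v. MitoTracker Red CMXRos 250 nM 30 min pre-fix; formaldehyde 3.7% fix 30 min RT. HCS imaging, gain/loss fit vs DMSO.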

[17] = APR_HepG2_NuclearSize_72hr: Apredica 72-hour HepG2 Assay for Nuclear Size (AID 2282925); settings: high-content imaging, actives raise or lower the signal
How it was run: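 HepG2; cpd 0.39–200 uM, 10 conc, duplicate; 72 h; DMSO 0.5% v/v; fix 3.7% formaldehyde 30 min RT; Triton permeabilization; Hoechst 2 ug/mL; HCS imaging 20x; nuclear diameter; gain/loss fit vs DMSO.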

[18] = APR_HepG2_P-H2AX_72hr: Apredica 72-hour HepG2 Assay for H2AX Phosphorylation (AID 2282916); settings: imaging, actives raise or lower the signal;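 note: phospho-histone H2A.x immunostain intensity per cell marking DNA damage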
How it was run: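 HepG2 cells treated 72 h at 0.39–200 uM, 0.5% DMSO final, duplicates. Formaldehyde-fixed, Triton-permeabilised, immunostained for phospho-H2A.x with Hoechst; fluorescence imaged at 20x, bidirectional fit versus DMSO.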

N[C@@H](Cc1c[nH]c2ccccc12)C(=O)O
outcome [1]: inactive | outcome [2]: inactive | outcome [3]: inactive | outcome [4]: inactive | outcome [5]: inactive | outcome [6]: inactive | outcome [7]: inactive | outcome [8]: inactive | outcome [9]: inactive | outcome [10]: inactive | outcome [11]: inactive | outcome [12]: inactive | outcome [13]: inactive | outcome [14]: inactive | outcome [15]: inactive | outcome [16]: inactive | outcome [17]: inactive

CC(COCC(C)OC(=O)c1ccccc1)OC(=O)c1ccccc1 (stereo unspecified)
outcome [1]: inactive | outcome [2]: inactive | outcome [3]: inactive | outcome [4]: inactive | outcome [5]: inactive | outcome [6]: inactive | outcome [7]: inactive | outcome [8]: inactive | outcome [9]: inactive | outcome [18]: inactive | outcome [10]: inactive | outcome [11]: inactive | outcome [12]: inactive | outcome [13]: inactive | outcome [14]: inactive | outcome [15]: inactive | outcome [16]: inactive | outcome [17]: inactive

O=C1CCCCC1
outcome [1]: inactive | outcome [2]: inactive | outcome [3]: inactive | outcome [4]: inactive | outcome [5]: inactive | outcome [6]: inactive | outcome [7]: inactive | outcome [8]: inactive | outcome [9]: inactive | outcome [18]: inactive | outcome [10]: inactive | outcome [11]: inactive | outcome [12]: inactive | outcome [13]: inactive | outcome [14]: inactive | outcome [15]: inactive | outcome [16]: inactive | outcome [17]: inactive

Nc1nc(=S)c2[nH]cnc2[nH]1
outcome [1]: inactive | outcome [2]: inactive | AC50 [3]: 21.4 µM (active) | outcome [4]: inactive | outcome [5]: inactive | outcome [6]: inactive | outcome [7]: inactive | AC50 [8]: 63.2 µM (active) | AC50 [9]: 17.9 µM (active) | outcome [10]: inactive | AC50 [11]: 21 µM (active) | outcome [12]: inactive | outcome [13]: inactive | outcome [14]: inactive | outcome [15]: inactive | outcome [16]: inactive | outcome [17]: inactive

O=Cc1ccccc1C=O
outcome [1]: inactive | outcome [2]: inactive | outcome [3]: inactive | outcome [4]: inactive | outcome [5]: inactive | outcome [6]: inactive | outcome [7]: inactive | outcome [8]: inactive | outcome [9]: inactive | outcome [10]: inactive | outcome [11]: inactive | outcome [12]: inactive | outcome [13]: inactive | outcome [14]: inactive | outcome [15]: inactive | outcome [16]: inactive | outcome [17]: inactive

CC(=O)O[C@]1(C(C)=O)CC[C@H]2[C@@H]3C=C(Cl)C4=CC(=O)[C@@H]5C[C@@H]5[C@]4(C)[C@H]3CC[C@@]21C
outcome [1]: inactive | outcome [2]: inactive | outcome [3]: inactive | outcome [4]: inactive | outcome [5]: inactive | outcome [6]: inactive | outcome [7]: inactive | outcome [8]: inactive | outcome [9]: inactive | outcome [10]: inactive | outcome [11]: inactive | outcome [12]: inactive | outcome [13]: inactive | outcome [14]: inactive | outcome [15]: inactive | outcome [16]: inactive | outcome [17]: inactive

CCCC(=O)O
outcome [1]: inactive | outcome [2]: inactive | outcome [3]: inactive | outcome [4]: inactive | outcome [5]: inactive | outcome [6]: inactive | outcome [7]: inactive | outcome [8]: inactive | outcome [9]: inactive | outcome [18]: inactive | outcome [10]: inactive | outcome [11]: inactive | outcome [12]: inactive | outcome [13]: inactive | outcome [14]: inactive | outcome [15]: inactive | outcome [16]: inactive | outcome [17]: inactive

CC(C)c1cccc(C(C)C)c1
outcome [1]: inactive | outcome [2]: inactive | outcome [3]: inactive | outcome [4]: inactive | outcome [5]: inactive | outcome [6]: inactive | outcome [7]: inactive | outcome [8]: inactive | outcome [9]: inactive | outcome [10]: inactive | outcome [11]: inactive | outcome [12]: inactive | outcome [13]: inactive | outcome [14]: inactive | outcome [15]: inactive | outcome [16]: inactive | outcome [17]: inactive

C/C=C/c1ccc(OC)cc1
outcome [1]: inactive | outcome [2]: inactive | outcome [3]: inactive | outcome [4]: inactive | outcome [5]: inactive | outcome [6]: inactive | outcome [7]: inactive | outcome [8]: inactive | outcome [9]: inactive | outcome [10]: inactive | outcome [11]: inactive | outcome [12]: inactive | outcome [13]: inactive | outcome [14]: inactive | outcome [15]: inactive | outcome [16]: inactive | outcome [17]: inactive
